MCF10A rerep – inducers of DNA re-replication in MCF 10A breast cells; 350,000 tested, 2.9% active; Potency, µM (top dose mostly 46.1 µM), actives largely listed as activators; MCF 10A DNA re-replication, Hoechst nuclear intensity, 48 h; note: nearly all actives have a fitted effect of over 50% in size
SW480 rereplic – induces DNA re-replication in SW480 colon adenocarcinoma cells | SW480 DNA re-replication, Hoechst DNA content imaging, 48 h | Potency, µM (doses to about 46.1 µM), usual class: activators | 340,000 tested, 1.8% active | AID 624297; note: nearly all actives have a fitted effect of over 55% in size
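250 cells/well; 23 nL cpd via pin tool; 48 hr, 37 C, 5% CO2; Hoechst 40 min; imager read of total nuclear intensity, ex 405/em 500-530 nm.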
KB-V1 MDR tox – kills drug-selected multidrug resistant KB-V1 cells; KB-V1 MDR cells viability, CellTiter-Glo, 72 h; 400,000 tested, 3.4% active; Potency, µM (titrated, usually from 46.1 µM), most hits filed as cytotoxic; note: nearly all actives have a fitted effect of over 60% in size
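Cells of the MDR subline KB-V1 are plated, dosed with compound at multiple concentrations, and incubated 72 h at 37 degrees C; CellTiter-Glo is then added and luminescence read after 10 min.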
HT1080NT lethal – kills 2HG-producing HT-1080-NT fibrosarcoma cells. 360,000 tested, 1.6% active. AID 686970. Potency, µM (doses to about 46.1 µM), most hits filed as cytotoxic. HT-1080-NT fibrosarcoma viability, CellTiter-Glo ATP luminescence, 48 h;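 note: NT is the 2HG producing partner of a matched IDH1 knockdown line; nearly all actives have a fitted effect of over 55% in size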
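Toxicity toward the 2HG-producing NT line was scored as %Activity, normalised to DMSO and no-cell wells, from CellTiter-Glo luminescence after 48 hours' treatment.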
HT1080 IDH1KD tx – toxicity to HT-1080 IDH1 knockdown cells (counter line); HT-1080 IDH1 knockdown viability, ATP luminescence, 48 h; Potency, µM (highest dose often 46.1 µM), hits mostly cytotoxic; 360,000 tested, 2% active
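After a 2 h attachment period, IDH1KD HT-1080 cells took pin-transferred compound for 48 h at 37 °C; ATP-based luminescence after 10 min room-temperature reagent incubation reported viability.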
KB-3-1 tox – kills parental KB-3-1 adenocarcinoma cells | KB-3-1 viability, CellTiter-Glo ATP luminescence, 72 h | Potency, µM (highest dose often 46.1 µM), hits mostly cytotoxic | 400,000 tested, 1.4% active | AID 1347075; note: nearly all actives have a fitted effect of over 60% in size
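72 h, 37 °C compound treatment of KB-3-1 parental cells; CellTiter-Glo added, 10 min, luminescence read. Data corrected against DMSO-only plates and normalized before curve fitting.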
Hits are given with their value; - = inactive; ? = inconclusive; . = no result shown; [ ] = another dose, or the depositor's remark. An excerpt weighted towards active compounds, which were near 7.9% of everything screened. Calls come from the whole dose curve; as a rule, active = well fitted curve in the direction sought with a large enough effect; inconclusive = small, poorly fitted or top-dose-only effect, or another doubt; inactive = no such curve, though single readings can be large; an effect the other way counts as inactive or inconclusive.

SMILES	MCF10A rerep	SW480 rereplic	KB-V1 MDR tox	HT1080NT lethal	HT1080 IDH1KD tx	KB-3-1 tox
Cc1ccccc1NC(=O)c1cc(C(=O)c2cc(Cl)ccc2O)cn(-c2ccccc2C)c1=O	-	.	9.2µM	?	?	-
CC1CCN(c2ccc(NC(=O)c3cccnc3)cc2)CC1	-	-	18.4µM	-	-	-
COc1cc(C(=O)/C=C/c2cccnc2)ccc1O	5.8µM	16.4µM	?	?	?	?
Cc1ccc(NC(=S)NNC(=O)c2nnn(-c3ccccc3)c2C)cc1	-	-	21µM	-	-	-
COc1cccc(-c2c(C#N)c(N)nc3c2c(C)nn3-c2ccccc2)c1O	?	-	-	-	-	-
C=CCn1c(N)c(C(=O)Nc2ccccc2OC)sc1=S	-	-	-	-	-	-
CCc1ccccc1NC(=O)C(=O)NCCc1sc(-c2cccc(F)c2)nc1C	.	.	-	.	.	-
O=C1C(NS(=O)(=O)c2cccs2)=C(N2CCN(Cc3ccccc3)CC2)C(=O)c2ccccc21	-	-	23µM	-	-	-
COc1cc(C2C3=C(COC3=O)Oc3cc4c(cc32)OCO4)cc(OC)c1O (centres undefined)	?	?	?	0.46µM	?	?
COc1ccc(OC)c(NC(=O)Cc2coc3ccc(C(C)C)cc23)c1	.	.	-	.	.	-
CCOC(=O)N1CCN(C(=O)COC(=O)c2ccc(N(C)C)cc2)CC1	-	-	21µM	-	-	-
CCNC(=O)C1CCCN(C(=O)C(c2ccccc2)c2ccccc2)CC1 (centres undefined)	.	.	-	-	-	-
CN1C/C(=C\c2ccc(N3CCOCC3)cc2)C(=O)/C(=C/c2ccc(N3CCOCC3)cc2)C1	18.4µM	?	20.6µM	?	?	?
CCCCCCCCNCCS(=O)(=O)NCCCCCCCC	-	-	?	-	-	-
CCN(CC)CCN1CCN(c2cnc(C)cn2)CC1	.	.	-	-	-	-
CC(=O)N/N=C/c1c(C)[nH]n(-c2ccccc2)c1=O	-	-	?	-	-	-
Cc1cc(C)cc(NS(=O)(=O)c2ccc(NC(=S)NC(=O)c3cccs3)cc2)c1	?	?	2.9µM	?	?	23µM
O=C(Nc1ccccc1)OCCOc1ccc(Br)cc1	18µM	-	-	-	-	-
Cc1ccc(NS(=O)(=O)c2ccc(NC(=O)c3cccs3)cc2)c(C)c1	?	-	-	-	-	-
CCCCn1c(C)nc2cc(S(=O)(=O)N3CCOCC3)ccc21	-	-	-	-	-	-
O=C(O)c1cccc(-n2cccc2/C=C2\NC(=O)N(Cc3ccc(F)cc3)C2=O)c1	?	-	-	-	-	-
N#CC(C#N)=C1C=CC=CN1/C(=C\c1ccco1)C(=O)c1ccc(-c2ccccc2)cc1	3.3µM	.	-	?	?	-
O=c1cc(O)c2c(=O)n(C3CCCCC3)c3ccccc3c2o1	?	-	4.1µM	-	?	?
CN1CCCN(C(=O)Cc2c(Cl)cccc2Cl)c2nc3ccccc3nc21	?	16µM	-	-	-	-
CCOc1cc(S(=O)(=O)Nc2ccc(CC)cc2)ccc1Cl	?	-	14.6µM	?	?	?
SMILES	MCF10A rerep	SW480 rereplic	KB-V1 MDR tox	HT1080NT lethal	HT1080 IDH1KD tx	KB-3-1 tox
Cc1cc([N+](=O)[O-])ccc1NC(=O)C(C)N1CCN(c2ccccn2)CC1 (centres undefined)	-	-	20.6µM	-	-	-
COc1ccccc1CNC(=O)CCCn1nc(C)c2sc3ccccc3c2c1=O	.	.	-	.	.	-
COc1ccc(C(=O)NNC(=S)NC(=O)c2cccs2)cc1	?	-	-	?	?	?
Nc1nc2ccccc2cc1C(=O)NCc1cccs1	.	.	16µM	-	-	-
c1cnc(N2CCN(c3nc4ccccc4n4cnnc34)CC2)nc1	-	-	7.3µM	-	-	?
COc1cc(OC)c(C2=Nc3ccc(Br)cc3C(c3ccccc3)N2CC(=O)NN)cc1OC (centres undefined)	2.9µM	-	-	-	-	-
CCOC(=O)c1ccc(NC(=O)Cn2c(=O)cc(C(F)(F)F)c3c(C)nn(C)c32)cc1	.	.	-	.	.	-
CN(C)c1ccc(C(=O)/C=C/c2ccc(Br)cc2)cc1	-	?	-	-	-	-
Cc1cc(C)cc(OCC(=O)N(C)CC(=O)Nc2ccc(Cl)c(C(F)(F)F)c2)c1	6.5µM	-	-	-	-	?
CC1CN(CCCCSc2ccc(Cl)cc2)CC(C)O1 (centres undefined)	23µM	?	-	-	-	-
Cc1ccccc1OCCC(=O)Nc1cccc(S(=O)(=O)Nc2ccccc2Cl)c1	?	-	11.6µM	-	-	?
CC1=C(C(=O)N(C(C)C)C(C)C)CC(CC(=O)NCc2ccco2)C(=O)N1CCCN1CCCC1=O (centres undefined)	.	.	-	?	-	-
Cc1ccc(/C=C2\SC(=S)N(C3CCS(=O)(=O)C3)C2=O)cc1 (centres undefined)	-	0.0052µM	-	-	-	-
CN(C)CCCNc1ccc(-c2cc(Nc3cccc(Cl)c3)ncn2)cn1	21µM	?	-	-	-	-
Cc1cccc(-c2ocnc2C(=O)Nc2ccccc2NC(=O)c2ccccn2)c1	?	-	?	18µM	?	-
O=C(NC(=O)c1ccccc1O)c1ccc(C(F)(F)F)cc1	-	?	-	13µM	15µM	-
CC(/C=N/NC(=S)Nc1cccc(S(=O)(=O)N(C)C)c1)c1ccccc1 (centres undefined)	-	-	21µM	-	-	-
COC(=O)c1c(NC(=O)COc2ccc(Cl)cc2)sc2c1CC(C)(C)NC2(C)C	?	?	?	-	-	?
CC(C)(C)c1ccc(/C=C/C(=O)c2ccc(NC3=NCCCS3)cc2)cc1	18µM	?	?	?	?	?
CC1Cc2ccccc2N1C(=O)c1ccnc(C(C)(C)C)c1 (centres undefined)	-	-	-	-	-	-
Cc1cccc(N2CCN(C(=O)c3csc4ccccc34)CC2C)c1 (centres undefined)	?	.	15µM	-	-	?
COc1ccc2oc(C(=O)c3ccccc3)c(N)c2c1	14.6µM	?	-	-	-	-
O=C(CCS(=O)(=O)c1cc2c(cc1Cl)NC(=O)CO2)NCCc1ccc(Cl)cc1	.	.	-	.	.	-
CC(=O)c1ccccc1NC(=O)c1ccc2c(c1)NC(=O)C(C)S2 (centres undefined)	?	-	?	-	-	?
COc1ccc(-n2ncc(C(=O)N3CCc4ccccc4C3)c2C2CCN(C(=O)OC(C)(C)C)CC2)cc1	.	.	-	.	.	-
